Data reported in PubChem BioAssay.
This is one part of the list. Active and inactive are the calls of the source.

Legend:
[1] = biological target: Inward rectifier potassium channel 2 (Mus musculus) (UniProt P35561); test: mouse Kir2.1 channel blockers, retest, confirmation, cell-based, FluxOR thallium flux, duplicate (AID 2032;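 active means Primary-screen hit whose thallium flux fell at least 3 control SD below untreated wells in both duplicates, with normal baseline fluorescence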); settings: Kir2.1-expressing cells, FluxOR thallium flux fluorescence, at 10 µM; hits give low values
Inward rectifier potassium channel 2 (Mus musculus), sequence (P35561 whole entry, looked up): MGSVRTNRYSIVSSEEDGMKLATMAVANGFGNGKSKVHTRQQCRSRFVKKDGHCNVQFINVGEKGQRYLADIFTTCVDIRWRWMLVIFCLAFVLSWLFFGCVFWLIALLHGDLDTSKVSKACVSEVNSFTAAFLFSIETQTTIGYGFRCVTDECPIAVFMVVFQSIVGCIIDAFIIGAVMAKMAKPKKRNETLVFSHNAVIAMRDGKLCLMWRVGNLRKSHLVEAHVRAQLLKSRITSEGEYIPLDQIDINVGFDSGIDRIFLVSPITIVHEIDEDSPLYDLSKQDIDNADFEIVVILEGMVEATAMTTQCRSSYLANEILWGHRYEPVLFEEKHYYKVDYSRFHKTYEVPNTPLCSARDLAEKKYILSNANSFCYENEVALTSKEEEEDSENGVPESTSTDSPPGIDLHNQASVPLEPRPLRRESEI

[2] = nonspecific thallium flux effects in parental HEK293 cells, confirmation, counter-screen for Kir2.1 inhibitor project, cell-based, FluxOR thallium flux, duplicate, single concentration (AID 2105;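 active means dye signal at least 3 control SD above or below untreated wells in both duplicates, raw fluorescence within 3, either direction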); settings: FluxOR thallium flux fluorescence, at 10 µM; 0% = unstimulated blank wells
[3] = biological target: Voltage-gated inwardly rectifying potassium channel KCNH2 (Homo sapiens) (UniProt Q12809); test: hERG channel inhibition, counter-screen for Kir2.1 inhibitor project, cell-based, thallium flux (AID 2236); settings: hERG-expressing cells, at 10 µM; hits give high values;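 further: host cells are CHO cells stably expressing hERG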
Voltage-gated inwardly rectifying potassium channel KCNH2 (Homo sapiens), sequence (Q12809 whole entry, looked up): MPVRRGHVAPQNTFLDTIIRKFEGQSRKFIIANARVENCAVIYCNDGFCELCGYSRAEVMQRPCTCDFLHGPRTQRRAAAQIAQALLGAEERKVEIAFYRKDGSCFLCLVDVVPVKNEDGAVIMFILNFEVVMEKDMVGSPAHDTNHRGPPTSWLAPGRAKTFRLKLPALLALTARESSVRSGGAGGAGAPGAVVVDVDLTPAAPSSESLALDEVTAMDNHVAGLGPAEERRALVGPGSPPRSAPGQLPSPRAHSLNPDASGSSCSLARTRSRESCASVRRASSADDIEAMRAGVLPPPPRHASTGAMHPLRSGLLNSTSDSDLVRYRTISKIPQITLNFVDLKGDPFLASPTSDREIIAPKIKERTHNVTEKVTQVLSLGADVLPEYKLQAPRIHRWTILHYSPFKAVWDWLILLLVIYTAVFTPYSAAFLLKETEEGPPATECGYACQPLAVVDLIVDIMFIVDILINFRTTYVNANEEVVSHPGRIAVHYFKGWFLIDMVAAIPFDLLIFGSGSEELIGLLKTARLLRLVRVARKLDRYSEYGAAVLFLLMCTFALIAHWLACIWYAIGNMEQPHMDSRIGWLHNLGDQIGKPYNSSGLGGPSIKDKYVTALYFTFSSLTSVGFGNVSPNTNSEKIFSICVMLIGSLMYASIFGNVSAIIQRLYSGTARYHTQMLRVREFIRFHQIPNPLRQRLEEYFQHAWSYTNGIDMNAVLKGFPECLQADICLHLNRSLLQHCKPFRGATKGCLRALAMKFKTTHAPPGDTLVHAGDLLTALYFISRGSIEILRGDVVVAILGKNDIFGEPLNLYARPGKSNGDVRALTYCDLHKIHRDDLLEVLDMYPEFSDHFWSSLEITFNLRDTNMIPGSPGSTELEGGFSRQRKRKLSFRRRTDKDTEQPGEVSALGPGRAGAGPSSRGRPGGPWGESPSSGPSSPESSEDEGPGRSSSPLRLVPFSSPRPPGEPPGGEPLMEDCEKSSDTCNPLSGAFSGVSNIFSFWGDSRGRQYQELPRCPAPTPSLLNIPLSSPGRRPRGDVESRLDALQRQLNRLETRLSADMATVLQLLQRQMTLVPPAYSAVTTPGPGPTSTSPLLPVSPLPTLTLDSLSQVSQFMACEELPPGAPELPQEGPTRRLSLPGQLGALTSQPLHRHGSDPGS

[4] = biological target: Potassium channel subfamily K member 9 (Homo sapiens) (UniProt Q9NPC2); test: KCNK9 channel inhibition, selectivity assay for Kir2.1 inhibitor project, cell-based (AID 2329); settings: KCNK9-expressing cells, ion flux inhibition, at 10 µM; hits give high values
[5] = biological target: Inward rectifier potassium channel 2 (Mus musculus) (UniProt P35561); test: mouse Kir2.1 channel blockers, Kir2.1 inhibitor project, cell-based, secondary, automated electrophysiology (AID 463252); settings: Kir2.1 cells, automated patch-clamp current inhibition, at 25 µM; hits give high values
[6] = nonspecific thallium flux increase in parental CHO-K1, confirmation, counter-screen for KCNQ2 potentiator project, cell-based, FluxOR thallium flux, duplicate (AID 2282;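 active means signal rise of at least 3 SD above the untreated control mean, in both duplicate wells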;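 further: counter screen of KCNQ2 potentiator hits so any rise reflects channel-independent effects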); settings: parental CHO-K1 cells, FluxOR thallium flux fluorescence; at 10 µM; hits give high values; zero = vehicle mean+3SD, 100% = vehicle-minus-blank window
[7] = biological target: Potassium voltage-gated channel subfamily KQT member 1 (Homo sapiens) (UniProt P51787); test: human KCNQ1 channel potentiation off-target, confirmation, selectivity assay for KCNQ2 potentiator project, cell-based, CHO, FluxOR thallium flux (AID 2283;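 active means fluorescence ratio rise of at least 3 SD of vehicle wells above their mean, in both replicate wells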;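 further: 0% = vehicle mean plus 3 SD and 100% = vehicle minus unstimulated blank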); settings: CHO KCNQ1 stable, FluxOR thallium flux fluorescence; at 10 µM; hits give high values; beyond 3SD, as % of vehicle-control signal
Potassium voltage-gated channel subfamily KQT member 1 (Homo sapiens), sequence (P51787 whole entry, looked up): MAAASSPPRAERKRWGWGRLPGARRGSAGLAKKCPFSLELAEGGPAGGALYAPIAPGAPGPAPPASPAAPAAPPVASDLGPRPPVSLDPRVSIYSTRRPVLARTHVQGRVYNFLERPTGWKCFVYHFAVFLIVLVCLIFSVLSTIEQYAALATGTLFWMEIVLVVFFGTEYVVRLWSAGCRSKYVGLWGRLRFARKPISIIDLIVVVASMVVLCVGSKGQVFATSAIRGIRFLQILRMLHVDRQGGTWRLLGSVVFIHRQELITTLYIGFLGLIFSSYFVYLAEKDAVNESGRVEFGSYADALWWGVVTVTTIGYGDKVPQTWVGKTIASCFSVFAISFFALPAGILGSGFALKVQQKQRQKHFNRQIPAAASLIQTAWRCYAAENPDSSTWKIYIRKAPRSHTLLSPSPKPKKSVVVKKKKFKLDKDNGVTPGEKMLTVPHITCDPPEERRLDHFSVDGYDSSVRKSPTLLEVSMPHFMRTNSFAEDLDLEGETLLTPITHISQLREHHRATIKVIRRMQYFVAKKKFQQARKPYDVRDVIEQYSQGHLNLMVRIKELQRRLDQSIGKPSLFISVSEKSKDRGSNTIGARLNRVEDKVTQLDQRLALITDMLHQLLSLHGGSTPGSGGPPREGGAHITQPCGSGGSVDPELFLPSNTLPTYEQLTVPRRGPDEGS

[8] = biological target: Potassium voltage-gated channel subfamily KQT member 2 (Rattus norvegicus) (UniProt O88943); test: rat KCNQ2 channel potentiators, confirmation, cell-based, CHO, FluxOR thallium flux, duplicate (AID 2287;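 active means fluorescence ratio rising 3 SD or more over the vehicle control mean in both replicates, plus primary screen hit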;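 further: peak minus minimum thallium fluorescence divided by baseline after K/Tl stimulus; 0% = vehicle mean plus 3 SD and 100% = vehicle minus unstimulated blank difference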); settings: CHO-KCNQ2 cells, FluxOR thallium flux fluorescence; at 10 µM; hits give high values
[9] = biological target: Inward rectifier potassium channel 2 (Mus musculus) (UniProt P35561); test: PubChem AID 2345; settings: HEK293 Kir2.1, FluxOR thallium flux fluorescence; at 10 µM; hits give high values;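 further: 0% = vehicle mean plus 3 SD and 100% = vehicle minus no-stimulus blank window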
[10] = biological target: Potassium voltage-gated channel subfamily KQT member 2 (Rattus norvegicus) (UniProt O88943); test: potentiators of retigabine-insensitive KCNQ2 W236L, mechanism study for KCNQ2 potentiator project, cell-based, rat KCNQ2 W236L, CHO, automated patch clamp (AID 2558;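 active means current increase at least 3 SD of the untreated controls above them in both duplicate recordings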); settings: at 25 µM; outcome: automated patch clamp current
[11] = parental HEK293 membrane potential modulation, confirmation, counter-screen for TRPC6 modulator project, cell-based (AID 488924;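 active means membrane potential signal moves up or down beyond 5 SD from buffer-only wells, on both duplicate plates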); settings: parental HEK293, membrane potential dye fluorescence; at 10 µM
[12] = modulation of acetylcholine-evoked membrane potential, parental HEK293, confirmation, counter-screen for TRPC6 modulator project, cell-based, second counter-screen, membrane potential dye (AID 488926;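 active means membrane potential signal drops by more than 5 SD from the mean control signal, in both duplicate plates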); settings: parental HEK293, membrane potential dye fluorescence; at 10 µM; after compound, maximal acetylcholine stimulation
[13] = system: Transient receptor potential cation channel subfamily C member 4 (mouse); test: TRPC4 modulation by TRPC6 hit compounds, confirmation, selectivity assay for TRPC6 modulator project, cell-based, HEK293 TRPC4/mu-opioid, membrane potential dye, mouse (AID 488927;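 active means membrane potential signal moved up or down beyond 5 SD of buffer control wells, in both duplicate plates, actives on both sides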;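 further: plate controls were assay buffer wells for no effect and DAMGO maximal-effect wells for full effect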); settings: membrane potential fluorescence, at 10 µM
[14] = system: TRPC4 (transient receptor potential cation channel C4), mouse; test: TRPC4 inhibition by TRPC6 hit compounds, confirmation, selectivity assay for TRPC6 modulator project, cell-based, second screen, HEK293 TRPC4/mu-opioid, membrane potential dye (AID 488928;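 active means drop in membrane potential signal beyond 5 SD of the control wells in both duplicate plates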;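 further: TRPC4 counter screen for TRPC6 hits run under conditions tuned for TRPC6 not TRPC4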); settings: membrane potential dye fluorescence, at 10 µM, stimulated with maximal-effect DAMGO; hits give high values
[15] = biological target: Short transient receptor potential channel 6 (Mus musculus) (UniProt Q61143); test: mouse TRPC6 channel inhibitors, confirmation, HEK293 cells, membrane potential dye, duplicate (AID 488960;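 active means fluorescence ratio falls more than 5 SD below the full-stimulation control mean, in both duplicate runs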;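 on inhibition: integrated fluorescence ratio of peak minus minimum over baseline after agonist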); settings: ACh-evoked depolarization, at 10 µM; hits give high values
Short transient receptor potential channel 6 (Mus musculus), sequence (Q61143 whole entry, looked up): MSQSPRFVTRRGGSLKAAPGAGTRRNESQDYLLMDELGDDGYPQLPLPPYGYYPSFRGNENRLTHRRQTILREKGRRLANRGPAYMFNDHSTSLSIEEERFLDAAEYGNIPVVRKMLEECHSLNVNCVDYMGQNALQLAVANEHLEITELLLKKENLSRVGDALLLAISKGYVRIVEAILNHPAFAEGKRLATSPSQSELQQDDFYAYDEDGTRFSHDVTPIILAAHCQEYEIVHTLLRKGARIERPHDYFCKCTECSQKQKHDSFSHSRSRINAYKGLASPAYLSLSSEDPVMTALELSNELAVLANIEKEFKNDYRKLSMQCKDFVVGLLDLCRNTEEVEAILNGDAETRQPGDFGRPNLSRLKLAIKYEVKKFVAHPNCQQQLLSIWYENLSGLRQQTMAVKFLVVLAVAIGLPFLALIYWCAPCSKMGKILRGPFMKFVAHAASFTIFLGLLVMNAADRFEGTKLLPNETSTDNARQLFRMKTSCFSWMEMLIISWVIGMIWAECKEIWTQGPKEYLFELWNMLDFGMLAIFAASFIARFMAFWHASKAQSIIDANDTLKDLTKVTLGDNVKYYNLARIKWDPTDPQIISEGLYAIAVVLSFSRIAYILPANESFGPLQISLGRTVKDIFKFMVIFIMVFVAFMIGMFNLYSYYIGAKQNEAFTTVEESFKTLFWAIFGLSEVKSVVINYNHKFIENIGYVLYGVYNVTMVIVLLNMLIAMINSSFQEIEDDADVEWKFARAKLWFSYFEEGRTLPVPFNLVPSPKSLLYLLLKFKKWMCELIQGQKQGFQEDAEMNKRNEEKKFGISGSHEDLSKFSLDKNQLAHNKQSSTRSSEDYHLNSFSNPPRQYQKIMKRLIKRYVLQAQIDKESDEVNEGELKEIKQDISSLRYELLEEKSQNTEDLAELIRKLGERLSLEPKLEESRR

[16] = biological target: Short transient receptor potential channel 6 (Mus musculus) (UniProt Q61143); test: mouse TRPC6 channel activators, confirmation, HEK293 cells, membrane potential dye, duplicate (AID 488961;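 active means ratio signal rise beyond 5 SD above unstimulated control wells' mean, seen in both duplicate runs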;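 on activation: plate controls were buffer EC0 wells for no effect and acetylcholine ECmax response for full effect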); settings: HEK293-TRPC6 membrane potential dye fluorescence, FDSS, at 10 µM; hits give high values

Cc1ccccc1C(=O)NCCN=C1NS(=O)(=O)c2ccccc21
inactive: outcome [1] | outcome [2] | outcome [3] | outcome [4] | outcome [5]

CCN(CC(=O)NC(=O)NCc1ccccc1)Cc1nc2ccccc2c(=O)[nH]1
inactive: outcome [1] | outcome [2] | activity increase over 3SD of controls [6] -2.8% | activation over 3SD threshold [7] -14.6% | potentiation, less the hit threshold [8] -3% | activity over 3SD threshold [9] -39% | outcome [10]

Cc1cc(C)c(C)c(S(=O)(=O)Nc2ccc(O)cc2)c1C
inactive: outcome [2]
active: Tl flux remaining, % of negative control (hits give low values) [1] 65.5%

CCOC(=O)NC(C(F)(F)F)(C(F)(F)F)P(=O)(c1ccccc1)c1ccccc1
inactive: outcome [1] | outcome [2] | activity increase over 3SD of controls [6] -3.2% | activation over 3SD threshold [7] -13.6% | potentiation, less the hit threshold [8] -18.1% | activity over 3SD threshold [9] -34.2%

COc1ccc(CN2CCC(c3nc4ccc(Cl)cc4[nH]3)CC2)cc1
inactive: outcome [2]
active: Tl flux remaining, % of negative control (hits give low values) [1] 30%

CCCCCCCCCCOC(=O)Cn1c(COc2ccc(C)cc2)[n+](C)c2ccccc21
inactive: outcome [1] | outcome [2]

CC1(C)NC(=O)N(CCCCSc2ccc(Cl)cc2)C1=O
active: Tl flux remaining, % of negative control (hits give low values) [1] 46% | inhibition [5] 40.8%
inactive: outcome [2] | outcome [3] | outcome [4]

Cc1ccc(S(=O)(=O)N2CCN(C(=O)COC(=O)c3c(C)cc(C)cc3C)CC2)c(C)c1
inactive: outcome [1] | outcome [2] | activity increase over 3SD of controls [6] -0.8% | activation over 3SD threshold [7] -20.8% | activity over 3SD threshold [9] -17.6% | outcome [10]
active: potentiation, less the hit threshold [8] 14.7%

C=CCc1cc(S(=O)(=O)c2ccc(O)c(CC=C)c2)ccc1O
inactive: outcome [2] | outcome [3] | outcome [5]
active: Tl flux remaining, % of negative control (hits give low values) [1] 40.5% | inhibition [4] 79%

CCCCOC(=O)Cn1c(=O)n(CC(=O)OCCCC)c2cc(C)ccc21
inactive: outcome [1] | outcome [2]

CCCn1c(C2CCCN2c2nc(-c3ccc(C)cc3)cs2)nc2cc(Cl)c(N3CCCCC3)cc21 (configuration not stated)
inactive: outcome [1] | outcome [2] | activation over 3SD threshold [7] -30.1% | potentiation, less the hit threshold [8] -9.8% | activity over 3SD threshold [9] -27.9%
active: activity increase over 3SD of controls [6] 12.5%

O=C(NCCc1c[nH]c2ccccc12)C1CCN(Cc2ccc(Br)cc2)CC1
active: Tl flux remaining, % of negative control (hits give low values) [1] 62% | inhibition [3] 61% | percent change from control (negative = decrease, positive = increase) [13] 11% | inhibition [14] 58%
inactive: outcome [2] | outcome [4] | outcome [5] | outcome [11] | outcome [12] | outcome [15] | outcome [16]

O=C(Nc1cccc(-c2cscn2)c1)C1CCN(Cc2ccsc2)CC1
inactive: outcome [2] | outcome [4]
active: Tl flux remaining, % of negative control (hits give low values) [1] 44% | inhibition [3] 51% | inhibition [5] 7.1%

Cc1ccc(Nc2c3c(nc4ccccc24)CCC3)cc1
active: Tl flux remaining, % of negative control (hits give low values) [1] 16% | inhibition [3] 61% | inhibition [5] 83.9%
inactive: outcome [2] | outcome [4]

O=C(/C=C/Sc1ncn[nH]1)c1ccc(Cl)cc1
active: activation over 3SD threshold [7] 0.3%
inactive: outcome [1] | outcome [2] | activity increase over 3SD of controls [6] -4% | potentiation, less the hit threshold [8] -17.8% | activity over 3SD threshold [9] -56.5%

CC(NCc1ccccc1OC1CCCC1)c1ccccc1 (configuration not stated)
active: Tl flux remaining, % of negative control (hits give low values) [1] 23.5% | inhibition [5] 23.4% | membrane potential signal change [11] 416% | percent change from control (negative = decrease, positive = increase) [13] 114% | inhibition [14] 79.5% | inhibition [15] 83% | activation [16] 122%
inactive: outcome [2] | outcome [3] | outcome [4] | outcome [12]
